Assay results as given in PubChem BioAssay AID1465 (SRMLSC, 2008).
In all, about 220,000 compounds went through this assay and about 160 (0.073%) were called active.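 Rule for the calls: active = fold induction of absorbance versus untreated yeast above a set limit, then at least 30% activation at any dose in follow-up; inconclusive = repeats straddling the limit, or above it without dose testing; inactive = fold induction below the set limit.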 These entries were drawn from the full list. Measured potencies and affinities stand elsewhere.

Experiment: mitochondrial function rescue without frataxin homolog – Friedreich's ataxia, plus single-dose screen, dose response (AID 1465)
Details: S. cerevisiae Yfh1-off respiration, WST-1 reduction, 72 h; at 50 µM; active compounds read high

| Compound | fold induction |
| --- | --- |
| CC[n+]1c(/C=C2\C=C(C)CC(C)C2)sc2ccccc21 (stereo unspecified) | 0.873 (inactive) |
| CC[n+]1c(/C=C2/C=C(C)CC(C)C2)sc2ccccc21 (stereo unspecified) | 0.96 (inactive) |
| CC[n+]1c(/C=C2\C=C(C)CC(C)(C)C2)sc2ccccc21 | 0.86 (inactive) |
| CC[n+]1c(/C=C(\C)SC)sc2ccccc21 | 0.92 (inactive) |
| COc1ccc(C(=O)COC(=O)c2ccc(N(C)C)cc2)cc1 | 1.01 (inactive) |
| Cc1[nH]nc(SCC(=O)NC2CCCC2)c1[N+](=O)[O-] | 1.05 (inactive) |
| COCC(=O)N1CCCN(c2nc3c(C)cccc3cc2C#N)CC1 | 0.96 (inactive) |
| CCC(=O)N1COC[C@@H]1Cc1ccccc1 | 1.04 (inactive) |
| COC(=O)c1cc2c(ccn2-c2ccc(F)cc2)n1Cc1ccc(C#N)cc1 | 1.03 (inactive) |
| O=C(O)C(Cc1ccccc1)N1C(=O)/C(=C/c2ccccc2)SC1=S (stereo unspecified) | 0.93 (inactive) |
| Cn1cccc1/C=C1\SC(=S)N(NC(=O)c2ccccc2)C1=O | 1.81 (inactive) |
| CCC(C(=O)O)N1C(=O)/C(=C/C(C)=C/c2ccccc2)SC1=S (stereo unspecified) | 1.22 (inactive) |
| Cn1cccc1/C=C1\SC(=S)N(Nc2ccccc2)C1=O | 1.02 (inactive) |
| NC(=O)c1cccc2c(=O)oc3ccccc3c12 | 0.99 (inactive) |
| CN1CCN(C(=O)c2cc(C(C)(C)C)cc(C(C)(C)C)c2)CC1 | 1.02 (inactive) |
| Cn1nnnc1P(=O)(c1ccccc1)c1ccccc1 | 1.15 (inactive) |
| O=C(Nc1ccccc1-c1nc2ccccc2[nH]1)c1ccc(N2C(=O)CCC2=O)cc1 | 1.11 (inactive) |
| O=c1c(N2CCOCC2)c(N2CCOCC2)c1=O | 1.08 (inactive) |
| CC1=C(N2CCOCC2)CCC1=O | 0.92 (inactive) |
| Cc1nc2ccc(NC(=O)COc3ccccc3[N+](=O)[O-])cc2s1 | 0.97 (inactive) |
| CN(C(=O)COC(=O)c1ccc(Cl)cc1N)C1CCCCC1 | 1.06 (inactive) |
| CC(=O)c1cccc(NC(=O)N2CCCC2C(=O)Nc2c(C)cccc2C)c1 (stereo unspecified) | 1.07 (inactive) |
| COc1ccc(C2=NN(c3nc4ccccc4s3)C(=O)/C2=C\N(C)C)cc1 | 1.14 (inactive) |
| COc1ccc(C2=NN(c3nc(C)cc(C)n3)C(=O)C2)cc1 | 1.09 (inactive) |
| CC(=O)Oc1cccc(-c2nc3ccccc3c(=O)o2)c1 | 0.89 (inactive) |
| CCOC(=O)c1[nH]c2ccccc2c1NC(=O)C1CCCCC1 | 1.05 (inactive) |

| Compound | fold induction |
| --- | --- |
| Cc1coc2c1C(=O)C(=O)c1c-2ccc2c1CCCC2(C)C | 1.54 (inactive) |
| Cc1ccc2c3c(cccc13)-c1ccccc1C2=O | 0.91 (inactive) |
| Cc1ccc(CN2C(=O)CCC2C(=O)NC(C)C)cc1 (stereo unspecified) | 1.04 (inactive) |
| COc1ccc2c(c1)c(CCN1C(=O)c3ccccc3C1=O)cn2C(=O)c1ccco1 | 1.01 (inactive) |
| CCOc1cc(/C=N\O)cc(Cl)c1OCC | 0.87 (inactive) |
| CCOc1ccc2nc3ccc4[nH]onc4c3c2c1 | 0.93 (inactive) |
| CCCCNC1=CC(=O)C(=O)c2ccccc21 | 2.68 (inactive) |
| O=C1C=C(Nc2ccccc2)c2ccccc2C1=O | 1 (inactive) |
| O=C(C1CCCO1)N1CCN(C(=S)Nc2ccccc2Cl)CC1 (stereo unspecified) | 0.94 (inactive) |
| COCCCn1c(SCc2nnc(-c3ccc(OC)c(OC)c3)o2)nnc1-c1ccncc1 | 1.13 (inactive) |
| COC(=O)N/N=C/c1cc(OC)c(O)c([N+](=O)[O-])c1 | 1.19 (inactive) |
| COc1cc(/C=N/NC(=O)c2ccc(C)nc2)cc([N+](=O)[O-])c1O | 1.21 (inactive) |
| COC(=O)C1CCN(C(=O)Cc2c(OC)ccc3cc(Br)ccc23)CC1 | 0.95 (inactive) |
| CCOC(=O)C1(Cc2cccc(OC)c2)CCN(CC=C(C)C)CC1 | 1.02 (inactive) |
| O=[N+]([O-])c1ccc(Sc2cccc3cccnc23)c2cccnc12 | 1.02 (inactive) |
| O=[N+]([O-])c1cccc(CSc2cccc[n+]2[O-])c1 | 1.1 (inactive) |
| CCN(C(=O)CSc1ncccc1C(=O)Oc1cccc([N+](=O)[O-])c1)c1cccc(C)c1 | 0.93 (inactive) |
| O=C(NCCNc1ccc([N+](=O)[O-])cc1)c1ccco1 | 1.23 (inactive) |
| CCN(CC)S(=O)(=O)c1ccc(N/N=C/c2cccnc2)nc1 | 1.09 (inactive) |
| Clc1ccc(CSc2ccc(-c3ccccn3)nn2)cc1 | 0.99 (inactive) |
| c1cncc(CSc2ccc(-c3cccnc3)nn2)c1 | 1.13 (inactive) |
| Cc1cc(C(=O)N/N=C/c2ccccc2Br)no1 | 0.94 (inactive) |
| COC(=O)c1nc(NC2=NCCCCC2)n[nH]1 | 1.02 (inactive) |
| COC(=O)c1cc(OC)c(OC)cc1NC(=O)c1cccc(OC)c1OC | 1.09 (inactive) |
| O=C(C=C1CCN(c2ncc(C(F)(F)F)cc2Cl)CC1)NNC(=O)Nc1ccccc1 | 0.89 (inactive) |
| O=C1NN(c2ccc(F)cc2)C(=O)/C1=C\c1cnn(-c2ccccc2)c1 | 1.14 (inactive) |

| Compound | fold induction |
| --- | --- |
| COc1ccc(NC(=O)c2csc3c2CCCCC3)c(OC)c1 | 1 (inactive) |
| COc1ccc(CNC(=O)CCS(=O)(=O)Cc2ccc(C)cc2)c(OC)c1 | 0.98 (inactive) |
| CCOC(=O)c1cnn(-c2ccccc2)c1NC(=O)c1ccccc1C | 0.92 (inactive) |
| COc1ccccc1NS(=O)(=O)c1cccc(C(=O)N/N=C/c2ccccc2OCC(=O)O)c1 | 0.99 (inactive) |
| CCN(CC)c1ccc(/C=N/NC(=O)c2cccc(S(=O)(=O)Nc3ccccc3OC)c2)cc1 | 1.14 (inactive) |
| O=C(NCc1n[nH]c(=S)n1-c1ccc(Cl)c(Cl)c1)c1cccs1 | 0.98 (inactive) |
| O=C(NNC1=C(C(=O)C(F)(F)F)CCC1)c1ccncc1 | 1.05 (inactive) |
| O=C(NNC1=C(C(=O)C(F)(F)F)CCC1)c1ccccc1O | 0.82 (inactive) |
| O=C(NNC1=C(C(=O)C(F)(F)F)CCC1)c1ccccc1Cl | 1.02 (inactive) |
| O=C(NNC1=C(C(=O)C(F)(F)F)CCC1)c1ccc(Cl)cc1 | 1.11 (inactive) |
| CN(C)c1ccc(NC(=O)C(=O)NCCOc2ccccc2)cc1 | 0.95 (inactive) |
| CC(C)=CC(=O)OCC(=O)Nc1cc(C)cc(C)c1 | 0.86 (inactive) |
| Cc1cc(C)nc(SCc2ccc(C(=O)N/N=C/c3ccccn3)cc2)n1 | 1.01 (inactive) |
| CCSc1nc(=O)n(-c2ccccc2)c(C)c1C(C)=O | 1.05 (inactive) |
| CC(C)C(=O)Nc1cccc(NC(=O)c2cccc([N+](=O)[O-])c2)c1 | 0.95 (inactive) |
| Cc1cc(C)n(CC(=O)Nc2ccccc2)n1 | 1.01 (inactive) |
| COc1cc(CNC(C)C)c(Br)cc1OC1CCCC1 | 1.02 (inactive) |
| Cc1sc2nc(SC3CCOC3=O)n(Cc3ccccc3)c(=O)c2c1C (stereo unspecified) | 0.94 (inactive) |
| CC(C)OCCCNC(=O)CCC(=O)NNc1nc2ccccc2c2nc(-c3ccccc3)nn12 | 0.97 (inactive) |
| O=C1C(Cl)=C(Nc2ccc(O)cc2)C(=O)c2ccccc21 | 1.23 (inactive) |
| Cc1ccc(NC2=C(Cl)C(=O)c3ccccc3C2=O)cc1 | 1.27 (inactive) |
| Cc1sc2ncn(CC(=O)Nc3ccccc3F)c(=O)c2c1-c1ccccc1 | 0.95 (inactive) |
| O=C(NCC(c1ccco1)N1CCCCC1)c1ccc2c(c1)S(=O)(=O)c1ccccc1C2=O (stereo unspecified) | 0.99 (inactive) |
| CCCC(=O)c1cc2ccccc2oc1=O | 1.11 (inactive) |
| Cc1cc(C)nc(SCC(=O)c2cc3ccccc3oc2=O)n1 | 1.02 (inactive) |
| CCCCC(=O)NC(=S)NNC(=O)CC#N | 0.83 (inactive) |

| Compound | fold induction |
| --- | --- |
| CCCCCC(=O)NC(=S)NNC(=O)CC | 0.75 (inactive) |
| CCCNC(=O)C1(CC2CC(c3ccccc3)=NO2)CCN(C(=O)CCCCCBr)CC1 (stereo unspecified) | 1.03 (inactive) |
| CCC(=O)NC(c1ccccc1OC)c1ccc2cccnc2c1O (stereo unspecified) | 0.67 (inactive) |
| CCCC(=O)NC(c1ccccc1OC)c1ccc2cccnc2c1O (stereo unspecified) | 1.03 (inactive) |
| CCC(=O)NC(c1ccco1)c1cc(Cl)c2cccnc2c1O (stereo unspecified) | 1.13 (inactive) |
| O=C(NC(c1ccc(Cl)cc1)c1cc(Cl)c2cccnc2c1O)c1cccnc1 (stereo unspecified) | 1.09 (inactive) |
| O=C(O)COc1ccccc1C(Nc1ccccn1)c1cc(Cl)c2cccnc2c1O (stereo unspecified) | 1.19 (inactive) |
| O=C(NC(c1ccccc1)c1cc(Cl)c2cccnc2c1O)c1cccnc1 (stereo unspecified) | 0.87 (inactive) |
| CCCC(=O)NC(c1cccs1)c1cc(Cl)c2cccnc2c1O (stereo unspecified) | 1.06 (inactive) |
| CCCCC(=O)NC(c1ccco1)c1cc(Cl)c2cccnc2c1O (stereo unspecified) | 0.91 (inactive) |
| O=C(Cn1c(COc2ccccc2)nc2ccccc21)Nc1cc(Cl)cc(Cl)c1 | 0.92 (inactive) |
| CO/N=C/c1ccc(N2CCN(C(=O)c3ccc(F)cc3)CC2)c([N+](=O)[O-])c1 | 0.84 (inactive) |
| CC(=O)Nc1ccc(CN2CCCC(C(=O)c3ccc(C(F)(F)F)cc3)C2)cc1 (stereo unspecified) | 0.88 (inactive) |
| Cc1cc2ccccc2n2c(SCC(=O)NCC3CCCO3)nnc12 (stereo unspecified) | 0.94 (inactive) |
| Cc1nc(SC(C)C(=O)Nc2cccc(C(F)(F)F)c2)c2c(C)c(C(=O)O)sc2n1 (stereo unspecified) | 1.09 (inactive) |
| COCCNC(=O)c1cnn2c(C(F)F)cc(-c3ccccc3)nc12 | 1.17 (inactive) |
| COC(=O)c1ccc(N)cc1O | 1.05 (inactive) |
| COC(=O)c1ccc(C(=O)OC)c(=O)[nH]1 | 1.03 (inactive) |
| COc1ccc(N2CCN(C(=O)c3ccc(C(C)(C)C)cc3)CC2)cc1 | 0.96 (inactive) |
| CC(=O)Nc1nc2cc3c(cc2s1)OCO3 | 0.99 (inactive) |
| COc1ccc(CCNC(=O)COC(=O)Cc2ccc(OC)cc2)cc1 | 0.8 (inactive) |
| CCOC(=O)c1c(C)oc2c1c(CN1CCN(C(=O)OCC)CC1)c(O)c1ccccc12 | 1.19 (inactive) |
| CCOC(=O)c1c(C)oc2c1c(C=NCCO)c(O)c1ccccc12 | 1.38 (inactive) |
